Tb PYK inh – T. brucei pyruvate kinase inhibition; 410,000 compounds, 0.12% hits; Potency, µM (titrated, usually from 76.8 µM), inactives show top-dose activity, negative = inhibition, actives largely listed as inhibitors; Q57TT1; TbPYK enzyme, Kinase-Glo Plus ATP luminescence, 45 min; note: potency is the fitted concentration of half-maximal effect; nearly all actives have a fitted effect of over 50% in size
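In this concentration-response screen, enzyme-free wells defined baseline while DMSO plates tracked drift. Each reaction combined TbPYK, substrate, compound and 130 uM ADP for 45 min at room temperature. Kinase-Glo Plus luminescence gave the signal.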
HCMV antiviral – human cytomegalovirus inhibition. HFF cells, HCMV-luciferase reporter, 72 h; hits give low values. activity change, negative = inhibition, % at 57.5 µM. 410,000 compounds, 4.5% hits; in the data active = activity change below about -60%; inconclusive = no clear call, values can overlap the other calls; inactive = above about -39%
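Human foreskin fibroblasts infected with luciferase-reporter HCMV at MOI 1 PFU/cell, compounds at two doses. Luciferase measured 72 h post infection; normalized to buffer-only basal and Salinomycin (10uM) controls.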
VACV Venus inh – vaccinia inhibition (Venus reporter) | Vaccinia virus Venus reporter expression, fluorescence | Potency, µM (highest dose often 36.5 µM), for inactives: at the top dose activity change, negative = inhibition, hits mostly inhibitors | 330,000 compounds, 0.46% hits | AID 720580; calls by dose curve; tested in A549 cells; note: potency is the fitted concentration of half-maximal effect; nearly all actives have a fitted effect of over 30% in size
LmPK inhibitor – inhibitors of Leishmania mexicana pyruvate kinase; Q27686; purified LmPK, Kinase-Glo ATP luminescence, 1 h; Potency, µM (titrated, usually from 57.5 µM), inactives show at the highest dose activity change, negative = inhibition, hits mostly inhibitors; 290,000 compounds, 0.37% hits; note: potency is the fitted concentration of half-maximal effect
Target sequence (Q27686 whole entry, looked up): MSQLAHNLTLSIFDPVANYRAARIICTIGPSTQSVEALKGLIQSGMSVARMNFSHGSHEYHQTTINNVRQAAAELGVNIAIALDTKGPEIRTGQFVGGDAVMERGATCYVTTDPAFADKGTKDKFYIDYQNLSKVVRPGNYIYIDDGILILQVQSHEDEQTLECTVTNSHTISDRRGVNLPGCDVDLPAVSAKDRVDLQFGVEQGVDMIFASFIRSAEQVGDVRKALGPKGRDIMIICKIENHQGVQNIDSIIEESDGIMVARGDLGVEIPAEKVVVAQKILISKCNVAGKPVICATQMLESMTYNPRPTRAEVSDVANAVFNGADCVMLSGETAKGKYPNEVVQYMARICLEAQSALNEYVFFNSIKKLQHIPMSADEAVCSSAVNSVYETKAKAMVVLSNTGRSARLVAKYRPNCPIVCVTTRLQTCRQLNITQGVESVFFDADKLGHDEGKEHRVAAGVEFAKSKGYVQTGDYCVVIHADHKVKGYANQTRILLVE
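qHTS format; LmPK 0.1 nM; substrates PEP 0.5 mM and ADP 0.1 mM. One-hour room-temperature incubation, then coupled luciferase luminescence; 0.5 nM enzyme wells mark activation.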
VACV mCherry inh – vaccinia inhibition (mCherry reporter); Vaccinia virus mCherry reporter infection, fluorescence; Potency, µM (doses to about 36.5 µM), inactives show at the highest dose activity change, negative = inhibition, actives largely listed as inhibitors; 310,000 compounds, 0.63% hits; calls by dose curve; tested in A549 cells; note: potency is the fitted concentration of half-maximal effect; nearly all actives have a fitted effect of over 35% in size
Active calls of the source: *; i = inactive; ? = inconclusive; nt = no result given; ! = a repeat was not active; [ ] = remark or other dose. The list is not random: actives were taken first. Their share in the collection is about 5%. Unless noted, calls come from the whole dose curve; as a rule, active = well fitted curve in the direction sought with a large enough effect; inconclusive = small, poorly fitted or top-dose-only effect, or another doubt; inactive = no such curve, though single readings can be large; an effect the other way counts as inactive or inconclusive. % is set by controls: 0 for no effect and ±100 for the full control effect.

SMILES | Tb PYK inh | HCMV antiviral | VACV Venus inh | LmPK inhibitor | VACV mCherry inh
N#C/C(=C(/O)CCl)c1nc2ccccc2[nH]1 | -6% | -70* | ? | 0% | ?
COc1ccc(-c2csc(NC(=O)C3CCN(c4ncnc5sc(C)c(C)c45)CC3)n2)cc1OC | -2% | -100* | ? | nt | -18%
COc1ccccc1N1CCN(C(=O)c2ccc(CSc3ccccc3)cc2)CC1 | 3% | -92* | -11% | 4% | i
Cc1cc(NC(=O)c2ccc3nccnc3c2)ccc1Br | 1% | 26 | -10% | nt | -1%
Cc1ccc(S(=O)(=O)N2[C@@H](Cc3ccccc3)CO[C@H]2CC(=O)c2ccc(F)cc2)cc1 | nt | 55 | -27% | nt | -28%
N#CCC(CNc1ncc(C(F)(F)F)cc1Cl)OC(=O)c1c(F)cccc1F (stereo unspecified) | 5% | -30 | ? | nt | ?
COc1ccc(C(=O)Nc2nnc(C3=COCCO3)o2)cc1OC | ? | -1 | -14% | 5% | -11%
CCCCCCCCCCCC[n+]1ccc(C)c2ccccc21 | nt | nt | -9% | nt | -11%
COc1ccc(-n2ncc3c(N4CCN(c5cc(C)ccc5C)CC4)ncnc32)cc1 | -3% | 73 | -24% | -1% | -2%
Cc1cc(C)cc(C(=O)N(c2ccccn2)C(C)c2ccco2)c1 (stereo unspecified) | 3% | 9 | nt | -5% | nt
Cc1ccc(-c2nnc(SCCC(=O)N3CCOCC3)o2)cc1 | -4% | -101* | -15% | -3% | -4%
CC(=O)NN1C(=O)c2ccc3c4c(ccc(c24)C1=O)C(=O)N(NC(C)=O)C3=O | 0% | -104* | nt | -2% | nt
O=C(Nc1nc(-c2ccccn2)cs1)c1ccc(-c2ccccc2F)o1 | -13% | -70* | nt | nt | nt
CCCCCC1CCNCC1 | nt | nt | -12% | nt | i
CC1(C)Cc2c(cnn2-c2ccccc2)C(NC(=O)CCc2ccc(=O)[nH]n2)C1 (stereo unspecified) | -2% | 12 | -17% | -7% | i
COC(=O)c1cccc(NC(=O)NC(=O)c2ccccc2Cl)c1 | -2% | -22 | -9% | 0% | -22%
Cc1ccc2c(c1)CC1(CN2C)C(=O)NC(=O)N(c2cc(C)ccc2C)C1=O (stereo unspecified) | 2% | 34 | nt | 4% | nt
COc1ccc(C(=O)C2CCCN(Cc3cccn3-c3ccccn3)C2)cc1F (stereo unspecified) | 4% | -26 | -22% | 7% | -5%
Cc1cccc(-c2n[nH]c(=S)n2Cc2ccccc2)c1 | ? | 19 | -13% | 18µM* | -16%
COc1ccccc1CN(C)CC(=O)c1c(C)[nH]c2ccccc12 | nt | nt | -17% | nt | -14%
O=[N+]([O-])c1ccc(N2CCN(c3ccc([N+](=O)[O-])cc3CO)CC2)c(CO)c1 | -2% | -66* | -6% | 3% | -7%
Cc1ccc(S(=O)(=O)Cc2ccc(C(=O)N3CCCCCC3)o2)cc1 | -4% | -63* | -14% | 11% | 1%
CCCCc1nc2ccccc2c(=O)n1NC(=O)c1c(O)c2c(n(CC(C)C)c1=O)CCCC2 | 2% | -79* | -4% | 3% | -16%
CC(C)C(=O)c1cn(Cc2ccccc2C#N)c2ccccc12 | 0% | 4 | -5% | 4% | nt
Cc1cc(=O)n2nc(N3CCC(C(=O)NCc4cccc(Br)c4)CC3)sc2n1 | 0% | -20 | nt | -8% | nt
SMILES | Tb PYK inh | HCMV antiviral | VACV Venus inh | LmPK inhibitor | VACV mCherry inh
Cn1cnnc1SCC(=O)N1N=C2/C(=C/c3ccco3)CCCC2C1c1ccco1 (stereo unspecified) | -16% | -61* | -3% | 2% | -11%
CCSc1ncc(Cl)c(C(=O)Nc2ccccc2)n1 | -2% | -19 | -11% | 3% | i
COc1ccc(C(=O)OCC(=O)NC(C)CCc2ccccc2)cc1 (stereo unspecified) | 0% | -29 | -10% | 0% | -1%
CN=C(c1ccc([N+](=O)[O-])cc1)N1CCCCC1 | -13% | 3 | -8% | 0% | i
O=C(Nc1ccccc1NC(=O)NC1CCCCC1)NC1CCCCC1 | -8% | -106* | nt | 2% | nt
CC(=O)NNC(=O)CCn1c2c(c3ccccc31)CCCC2 | -13% | 2 | 5% | 0% | i
CCN(CC(=O)Nc1ccc2c(c1)OCO2)Cc1nc2ccccc2c(=O)[nH]1 | 1% | -100* | -14% | 4% | -12%
CCOc1ccc(Nc2ncnc3c2nc2n3CCCC2)cc1 | 2% | -1 | -26% | nt | -3%
O=C(COc1ccccc1O)NNc1ccccc1 | -1% | -15 | 2% | -2% | -2%
CCCCCCN1C[C@H](n2cc(COC(=O)c3ccccc3)nn2)[C@@H](O)C[C@@H]1c1ccccc1 | 1% | -15 | -25% | nt | ?
Cc1ccc2nc(C(F)(F)F)c(C#N)c(N)c2c1 | -2% | -107* | nt | 3% | nt
Cc1ccc2c(c1)N(S(=O)(=O)c1cc(-c3onc(C)c3C)ccc1C)CCO2 | 0% | -67*! | -19% | 4% | -24%
COc1ccccc1CNC(=O)CSC1=NCCS1 | 4% | -61* | -3% | -5% | -22%
COc1ccc(OC)c(CNC(=O)CSc2c3c(nc4cc(Cl)ccc24)CCCC3)c1 | -4% | -60* | -10% | nt | -5%
COC(=O)C1CCN(CC(=O)NC(=O)NC2CCCCC2)CC1 | 0% | -98* | -10% | 0% | ?
Cc1ccc2c(c1)c1c3n2CCN(CC(N)=O)C3CCC1 (stereo unspecified) | -11% | -98* | -17% | -2% | ?
CCN1C(=O)CC(C(C)C)N(C2CCCC2)c2nc(Nc3ccc(C(=O)NC4CCN(C)CC4)cc3OC)ncc21 (stereo unspecified) | -5% | nt | 10µM* | nt | ?
CCN(c1ccccc1)S(=O)(=O)c1cc(C(=O)Nc2ccccc2Cl)ccc1F | -4% | -63* | -20% | 0% | -10%
N#Cc1ccccc1NC(=O)CSC1=Nc2ccccc2C2CC=NN12 (stereo unspecified) | -5% | -60* | 4% | 9% | 0%
CCc1cccc(NC(=O)Cn2c(=O)n(Cc3ccccc3)c(=O)c3c2c2cc(OC)ccc2n3C)c1 | -7% | 27 | -6% | nt | 4%
O=C(Nc1ccc(F)cc1F)c1cccc(C(=O)Nc2ccc(F)cc2F)n1 | 9% | -99* | -19% | 6% | -5%
O=C(N/N=C/c1ccccc1)c1[nH]c2ccc(Br)cc2c1-c1ccccc1 | 1% | -99* | -28% | -4% | ?
O=C(NC(=S)Nc1ccc(N2CCCCC2)c(Cl)c1)c1ccc2c(c1)OCCO2 | -2% | -63* | ? | -2% | ?
Fc1ccc(CSc2ncnc3ccccc23)cc1 | 6% | -68* | -12% | -2% | -19%
